Calls of active or inactive are those of the source.
What was measured:
Albumin (Bos taurus) = Albumin (Bos taurus) (UniProt P02769); assay: compounds binding labelled BSA control protein – biochemical, small-molecule microarray, Alexa647 label, 635/667 nm fluorescence, artefact control for SMM control protein annotation, profiling panel (AID 1118); settings: BSA-A647 binding, fluorescence 635 nm, higher = more signal;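 also: score merges 667 nm emission intensity and signal-to-noise per printed compound spot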
[1] = probe aXIP binding to arrayed compounds – biochemical, NeuroSMM set, 635/667 nm fluorescence, primary screen (AID 1119); settings: small-molecule microarray, higher = more signal, called active from +8 up or from −8 down;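 also: probe is the protein aXip251-270 applied at 1 µg/mL to compound-printed slides; binding of probe to printed compounds measured as 667 nm fluorescence plus signal to noise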
[2] = probe aNOTCH3 binding on compound microarray – biochemical, small-molecule microarray, 635/667 nm fluorescence, primary screen (AID 1120); settings: higher = more signal;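 also: probe is a biotin-tagged antibody raised against NOTCH3 rather than NOTCH3 protein; score merges spot fluorescence near 667 nm with spot signal to noise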
[3] = probe aNOTCH2 binding on compound microarray – biochemical, small-molecule microarray, 635/667 nm fluorescence, primary screen (AID 1121); settings: higher = more signal;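 also: score merges feature fluorescence read at 667 nm with its signal to noise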
[4] = biological target: Carbonic anhydrase 2 (Homo sapiens) (UniProt P00918); assay: compounds binding carbonic anhydrase 2 – biochemical, small-molecule microarray, Alexa647-labelled CAII, profiling panel (AID 1122); settings: CAII-A647 binding fluorescence, higher = more signal
[5] = COS7 lysate on small-molecule microarray, probe aHis, 635 nm (AID 1123); settings: COS7 cell lysate, fluorescence, higher = more signal;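 also: z-score combines 667nm fluorescence intensity with signal-to-noise per printed compound spot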
[6] = probe aLAP1 signal on lysate-treated microarray – cell lysate, small-molecule microarray, COS7 lysate, primary screen (AID 1124); settings: probe aLAP1, fluorescence, higher = more signal;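 also: lysate comes from COS7 cells expressing LAP1 and is applied at 0.3 µg/mL; score merges spot fluorescence near 667 nm with signal-to-noise over triplicate slides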
Sam68 (KHDRBS1) = assay: compounds binding KHDRBS1 protein – biochemical, small-molecule microarray, 635 nm fluorescence, primary screen (AID 1125); settings: higher = more signal;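 also: score merges 667 nm channel intensity with signal to noise over triplicate slides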
[7] = test system: Chordin-like protein 2 (CHRDL2); assay: compounds binding chordin-like 2 – biochemical, small-molecule microarray, 635 nm fluorescence, primary screen (AID 1126); settings: fluorescence 635 nm, higher = more signal;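 also: printed compound slides probed with Chrdl2 protein at 4 µg/mL for 1 h at 4 C; score merges 667 nm emission intensity with signal to noise over three replicate slides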
[8] = biological target: Concanavalin-A (Canavalia ensiformis) (UniProt P02866); assay: compounds binding concanavalin A lectin – biochemical, small-molecule microarray, Alexa647 label, 635 nm, artefact control for SMM control protein annotation, primary screen (AID 1127); settings: ConA-A647 binding fluorescence, higher = more signal;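 also: z combines 667 nm emission intensity with signal-to-noise across three replicate slides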
[9] = compounds binding Alexa647 anti-His antibody – biochemical, small-molecule microarray, 635 nm fluorescence, artefact control for SMM control protein annotation, primary screen (AID 1128); settings: higher = more signal;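 also: score merges feature fluorescence with signal-to-noise for each printed compound spot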
[10] = test system: Human papillomavirus type 1a E7 protein (residues 1-88); assay: HPV1a E7 small-molecule binders, primary screen, biochemical, small-molecule microarray, residues 1-88, 635 nm (AID 1129); settings: small-molecule microarray binding, fluorescence 635 nm; higher = more signal
[11] = biological target: Focal adhesion kinase 1 (Homo sapiens) (UniProt Q05397); assay: PTK2 protein binding on printed compound slides – biochemical, small-molecule microarray, 635/667 nm fluorescence, BSA, DTT, primary screen (AID 1130); settings: 635 nm fluorescence, higher = more signal;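 also: composite of spot emission at 667 nm and signal to noise over triplicate slides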
[12] = test system: Fibrinogen (Alexa647-labelled); assay: Alexa647-fibrinogen binding to printed small molecules – biochemical, small-molecule microarray, 635/667 nm fluorescence, artefact control for SMM control-protein annotation, profiling panel (AID 1131); settings: fibrinogen-A647 binding fluorescence, higher = more signal;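 also: z-score merges 667 nm fluorescence with per-spot signal-to-noise over triplicate slides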
[13] = biological target: Follistatin (Homo sapiens) (UniProt P19883); assay: FST protein binding to printed compounds – biochemical, small-molecule microarray, 635/667 nm fluorescence, primary screen (AID 1132); settings: 635 nm fluorescence, higher = more signal
[14] = biological target: Fibroblast growth factor 2 (Homo sapiens) (UniProt P09038); assay: basic fibroblast growth factor binding to printed compounds – biochemical, small-molecule microarray, 635/667 nm fluorescence, primary screen (AID 1133); settings: FGF2, fluorescence 635/667, higher = more signal
[15] = JC-1 mitochondrial potential readout, lung cancer cells – cell-based, A549, JC-1 fluorescence, basal, 24 h, 100 nL, profiling panel (AID 1138); settings: higher = more signal;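 also: A549 lung adenocarcinoma cells under basal conditions with no added stimulus; test concentration not given here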
Lefty1 = Lefty1 protein binding to printed compounds – biochemical, small-molecule microarray, 635/667 nm fluorescence, primary screen (AID 1139); settings: fluorescence 635/667, higher = more signal
[16] = test system: wheat germ agglutinin (Triticum aestivum), Alexa647-labelled; assay: Alexa647-WGA lectin binding to printed small molecules – biochemical, small-molecule microarray, 635/667 nm fluorescence, artefact control for SMM control-protein annotation, profiling panel (AID 1140); settings: WGA-A647 binding, 635 nm fluorescence, higher = more signal;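 also: score merges 667 nm feature emission with signal to noise over triplicate slides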
[17] = biological target: Luciferin 4-monooxygenase (Photinus pyralis) (UniProt P08659); assay: inhibition of purified Photinus pyralis luciferase – biochemical, luminescence, purified enzyme, 2006 set, primary screen (AID 1141); settings: purified firefly luciferase, SteadyGlo luminescence, 30 min; higher = more signal, called active from +8 up or from −8 down;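 also: cell-free assay with purified firefly luciferase at 100 ng per well in PBS; test concentration not given here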
Luciferin 4-monooxygenase (Photinus pyralis), sequence (P08659 whole entry, looked up): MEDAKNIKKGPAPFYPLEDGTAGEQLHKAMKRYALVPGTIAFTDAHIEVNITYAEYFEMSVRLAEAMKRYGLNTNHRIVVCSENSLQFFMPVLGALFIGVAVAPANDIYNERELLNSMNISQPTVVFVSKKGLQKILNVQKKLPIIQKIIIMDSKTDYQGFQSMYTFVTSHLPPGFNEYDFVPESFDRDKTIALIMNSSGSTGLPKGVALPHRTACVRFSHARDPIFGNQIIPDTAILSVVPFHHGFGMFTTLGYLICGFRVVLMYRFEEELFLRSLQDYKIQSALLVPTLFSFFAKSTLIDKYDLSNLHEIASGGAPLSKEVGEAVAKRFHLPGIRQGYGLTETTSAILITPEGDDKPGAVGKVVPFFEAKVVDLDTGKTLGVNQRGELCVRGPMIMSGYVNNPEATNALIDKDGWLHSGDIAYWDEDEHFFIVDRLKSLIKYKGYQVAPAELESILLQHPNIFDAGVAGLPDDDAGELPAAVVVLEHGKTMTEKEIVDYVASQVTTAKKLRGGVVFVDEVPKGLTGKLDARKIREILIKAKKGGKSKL

Follistatin (Homo sapiens), sequence (P19883 whole entry, looked up): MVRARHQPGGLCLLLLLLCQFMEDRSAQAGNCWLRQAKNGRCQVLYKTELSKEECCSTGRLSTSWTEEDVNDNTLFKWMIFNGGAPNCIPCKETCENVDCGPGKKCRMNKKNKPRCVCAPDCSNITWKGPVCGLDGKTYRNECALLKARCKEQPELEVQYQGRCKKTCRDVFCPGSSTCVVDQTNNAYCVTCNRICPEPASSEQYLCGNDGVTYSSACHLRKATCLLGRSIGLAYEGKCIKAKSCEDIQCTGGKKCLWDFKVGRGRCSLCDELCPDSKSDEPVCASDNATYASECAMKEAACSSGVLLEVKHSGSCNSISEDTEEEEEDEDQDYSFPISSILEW
Concanavalin-A (Canavalia ensiformis), sequence (P02866 whole entry, looked up): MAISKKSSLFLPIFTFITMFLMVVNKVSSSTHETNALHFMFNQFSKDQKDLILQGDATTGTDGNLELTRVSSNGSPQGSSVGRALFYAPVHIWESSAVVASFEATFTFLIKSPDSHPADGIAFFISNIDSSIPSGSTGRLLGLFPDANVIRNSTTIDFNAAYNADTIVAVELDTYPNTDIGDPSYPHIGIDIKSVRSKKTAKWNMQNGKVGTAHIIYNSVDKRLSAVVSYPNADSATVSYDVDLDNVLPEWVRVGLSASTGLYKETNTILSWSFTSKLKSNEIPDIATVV
Focal adhesion kinase 1 (Homo sapiens), sequence (Q05397 whole entry, looked up): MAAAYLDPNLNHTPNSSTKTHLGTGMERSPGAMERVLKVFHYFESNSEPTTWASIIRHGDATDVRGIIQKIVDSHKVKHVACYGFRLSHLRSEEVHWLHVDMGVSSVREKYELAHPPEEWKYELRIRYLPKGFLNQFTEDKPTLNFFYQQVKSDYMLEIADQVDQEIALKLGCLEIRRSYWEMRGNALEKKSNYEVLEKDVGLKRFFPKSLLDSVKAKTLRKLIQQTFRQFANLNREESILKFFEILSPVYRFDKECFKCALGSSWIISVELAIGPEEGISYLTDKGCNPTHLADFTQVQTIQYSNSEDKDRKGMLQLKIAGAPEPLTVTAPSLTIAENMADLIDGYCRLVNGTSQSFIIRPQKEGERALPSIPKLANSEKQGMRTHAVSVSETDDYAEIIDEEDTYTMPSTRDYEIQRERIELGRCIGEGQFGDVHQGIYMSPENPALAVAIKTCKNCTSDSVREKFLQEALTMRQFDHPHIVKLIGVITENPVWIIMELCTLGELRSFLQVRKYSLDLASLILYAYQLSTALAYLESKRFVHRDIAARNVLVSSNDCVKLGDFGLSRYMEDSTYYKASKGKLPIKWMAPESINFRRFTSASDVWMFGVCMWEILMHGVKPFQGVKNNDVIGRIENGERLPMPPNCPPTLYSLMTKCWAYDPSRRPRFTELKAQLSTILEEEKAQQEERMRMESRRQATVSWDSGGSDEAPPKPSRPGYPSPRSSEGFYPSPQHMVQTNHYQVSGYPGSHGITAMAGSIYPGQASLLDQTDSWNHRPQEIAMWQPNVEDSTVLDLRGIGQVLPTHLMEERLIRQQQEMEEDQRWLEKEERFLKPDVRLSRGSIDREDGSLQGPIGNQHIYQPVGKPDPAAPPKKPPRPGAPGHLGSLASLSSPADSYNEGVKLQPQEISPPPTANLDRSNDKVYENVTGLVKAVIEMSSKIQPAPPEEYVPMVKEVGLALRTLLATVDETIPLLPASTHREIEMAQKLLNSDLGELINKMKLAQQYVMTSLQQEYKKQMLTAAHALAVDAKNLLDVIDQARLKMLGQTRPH
Fibroblast growth factor 2 (Homo sapiens), sequence (P09038 whole entry, looked up): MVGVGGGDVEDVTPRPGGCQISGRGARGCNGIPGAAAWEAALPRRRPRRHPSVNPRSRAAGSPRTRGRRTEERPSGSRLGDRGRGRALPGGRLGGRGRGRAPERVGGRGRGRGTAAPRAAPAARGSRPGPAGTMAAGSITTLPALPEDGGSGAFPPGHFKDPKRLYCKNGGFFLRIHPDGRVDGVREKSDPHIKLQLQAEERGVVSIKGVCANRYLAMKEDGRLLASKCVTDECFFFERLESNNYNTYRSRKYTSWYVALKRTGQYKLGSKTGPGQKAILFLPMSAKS
Albumin (Bos taurus), sequence (P02769 whole entry, looked up): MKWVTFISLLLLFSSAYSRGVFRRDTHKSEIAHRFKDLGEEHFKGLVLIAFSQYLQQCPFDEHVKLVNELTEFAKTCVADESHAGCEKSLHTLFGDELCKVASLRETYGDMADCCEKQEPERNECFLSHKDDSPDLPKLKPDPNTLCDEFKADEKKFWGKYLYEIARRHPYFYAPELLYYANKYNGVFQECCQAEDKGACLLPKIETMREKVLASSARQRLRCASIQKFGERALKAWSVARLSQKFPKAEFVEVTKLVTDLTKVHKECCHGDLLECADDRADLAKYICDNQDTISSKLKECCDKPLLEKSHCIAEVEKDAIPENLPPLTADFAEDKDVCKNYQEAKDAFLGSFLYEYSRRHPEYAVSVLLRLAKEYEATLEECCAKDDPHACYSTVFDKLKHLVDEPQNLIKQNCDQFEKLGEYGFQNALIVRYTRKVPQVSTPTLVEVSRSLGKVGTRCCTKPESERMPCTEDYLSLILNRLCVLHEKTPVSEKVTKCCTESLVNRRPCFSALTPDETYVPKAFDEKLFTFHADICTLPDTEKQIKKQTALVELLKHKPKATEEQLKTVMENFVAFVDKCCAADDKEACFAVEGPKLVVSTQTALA

## CO[C@H]1COC(=O)CC=C[C@@H](C)[C@H](OC)COC(=O)CCC[C@@H]1C
Albumin (Bos taurus)
  composite z-score: -0.913
[1]
  composite Z-score: 0.0032 (inactive)
[2]
  composite z-score: -0.149
[3]
  composite z-score: -0.118
[4]
  composite z-score: -0.601
[5]
  composite z-score: 0.302
[6]
  composite z-score: 0.923
Sam68 (KHDRBS1)
  composite z-score: 0.0465
[7]
  composite z-score: 1.41
[8]
  composite z-score: -0.819
[9]
  composite z-score: 0.165
[10]
  composite z-score: -0.289
[11]
  composite z-score: -0.735
[12]
  composite z-score: -0.511
[13]
  composite z-score: 0.776
[14]
  composite z-score: 1.15
[15]
  z-score: -0.738
Lefty1
  composite z-score: 0.945
[16]
  composite z-score: -0.173
[17]
  z-score: 1.09 (inactive)

## O=C1CCCC=C1C(CCc1ccccc1)OC(=O)c1ccc(Br)cc1 (stereo not given)
Albumin (Bos taurus)
  composite z-score: -0.457
[1]
  composite Z-score: -0.727 (inactive)
[2]
  composite z-score: -0.104
[3]
  composite z-score: -0.146
[4]
  composite z-score: -0.475
[5]
  composite z-score: 0.214
[6]
  composite z-score: -0.815
Sam68 (KHDRBS1)
  composite z-score: -1.4
[7]
  composite z-score: 0.388
[8]
  composite z-score: -0.612
[9]
  composite z-score: 0.0508
[10]
  composite z-score: -0.757
[11]
  composite z-score: -0.0417
[12]
  composite z-score: -0.612
[13]
  composite z-score: 0.0148
[14]
  composite z-score: 0.0039
[15]
  z-score: -0.65
Lefty1
  composite z-score: 0.167
[16]
  composite z-score: -0.254
[17]
  z-score: 0.063 (inactive)

## CC(CCN1CCCCc2nc(C)c(C)cc21)=NOC[C@@H](O)COCc1ccco1
Albumin (Bos taurus)
  composite z-score: -0.732
[1]
  composite Z-score: 1.28 (inactive)
[2]
  composite z-score: 0.149
[3]
  composite z-score: -0.137
[4]
  composite z-score: -0.297
[5]
  composite z-score: -0.964
[6]
  composite z-score: -0.125
Sam68 (KHDRBS1)
  composite z-score: 0.428
[7]
  composite z-score: 1.63
[8]
  composite z-score: -1.26
[9]
  composite z-score: 0.111
[10]
  composite z-score: -0.91
[11]
  composite z-score: 0.0817
[12]
  composite z-score: -0.426
[13]
  composite z-score: 1.42
[14]
  composite z-score: 1.98
[15]
  z-score: 0.143
Lefty1
  composite z-score: 1.68
[16]
  composite z-score: -0.466
[17]
  z-score: 0.357 (inactive)

## CC(C)[C@@H](OCc1ccccc1)[C@H](C)C=NOC[C@@H](O)COCc1ccco1
Albumin (Bos taurus)
  composite z-score: -0.113
[1]
  composite Z-score: -0.0572 (inactive)
[2]
  composite z-score: -0.819
[3]
  composite z-score: -0.244
[4]
  composite z-score: -0.512
[5]
  composite z-score: 0.0121
[6]
  composite z-score: 0.0218
Sam68 (KHDRBS1)
  composite z-score: -0.185
[7]
  composite z-score: -1.48
[8]
  composite z-score: -1.15
[9]
  composite z-score: 1.29
[10]
  composite z-score: -0.244
[11]
  composite z-score: -0.277
[12]
  composite z-score: -1.75
[13]
  composite z-score: -1.05
[14]
  composite z-score: -1.37
[15]
  z-score: -0.541
Lefty1
  composite z-score: -0.801
[16]
  composite z-score: -1.29
[17]
  z-score: 0.331 (inactive)

## CCOC(=O)[C@H](CC(C)C)NC(=O)CCC1CC(OC(=O)NCCc2ccc(F)cc2)CC2(CCCC(COC(=O)NCC(c3ccccc3)c3ccccc3)O2)O1 (stereo not given in full)
Albumin (Bos taurus)
  composite z-score: 0.436
[1]
  composite Z-score: 0.428 (inactive)
[2]
  composite z-score: 0.0372
[3]
  composite z-score: -0.108
[4]
  composite z-score: 0.349
[5]
  composite z-score: -0.0758
[6]
  composite z-score: 0.0521
Sam68 (KHDRBS1)
  composite z-score: 1.11
[7]
  composite z-score: 0.609
[8]
  composite z-score: 1.1
[9]
  composite z-score: 0.59
[10]
  composite z-score: 0.749
[11]
  composite z-score: 0.097
[12]
  composite z-score: 0.874
[13]
  composite z-score: 0.678
[14]
  composite z-score: 0.533
[15]
  z-score: -0.642
Lefty1
  composite z-score: 0.875
[16]
  composite z-score: 0.737
[17]
  z-score: 0.897 (inactive)

## O=C1C[C@@H](O)[C@@H](O)[C@@H]2[C@@H]3C(=O)N(Cc4ccccc4)C(=O)[C@@H]3CC[C@@H]12
Albumin (Bos taurus)
  composite z-score: 0.256
[1]
  composite Z-score: 0.277 (inactive)
[2]
  composite z-score: -0.0328
[3]
  composite z-score: -0.12
[4]
  composite z-score: 0.0093
[5]
  composite z-score: -0.281
[6]
  composite z-score: 0.213
Sam68 (KHDRBS1)
  composite z-score: 0.63
[7]
  composite z-score: 0.791
[8]
  composite z-score: 0.633
[9]
  composite z-score: 0.467
[10]
  composite z-score: 0.789
[11]
  composite z-score: 0.0901
[12]
  composite z-score: 0.547
[13]
  composite z-score: 0.892
[14]
  composite z-score: 0.895
[15]
  z-score: -0.305
Lefty1
  composite z-score: 0.551
[16]
  composite z-score: 0.0697
[17]
  z-score: -0.0665 (inactive)
